The entries come from a sample that favours hits as a whole.
ALOX12 inh: blocks human arachidonate 12S-lipoxygenase; P18054; purified 12hLO, xylenol orange hydroperoxide absorbance; Potency, µM (series often up to 108 µM), actives largely listed as inhibitors; actives 1.1% (n = 580,000); AID 1671190
Target sequence (P18054 whole entry, looked up): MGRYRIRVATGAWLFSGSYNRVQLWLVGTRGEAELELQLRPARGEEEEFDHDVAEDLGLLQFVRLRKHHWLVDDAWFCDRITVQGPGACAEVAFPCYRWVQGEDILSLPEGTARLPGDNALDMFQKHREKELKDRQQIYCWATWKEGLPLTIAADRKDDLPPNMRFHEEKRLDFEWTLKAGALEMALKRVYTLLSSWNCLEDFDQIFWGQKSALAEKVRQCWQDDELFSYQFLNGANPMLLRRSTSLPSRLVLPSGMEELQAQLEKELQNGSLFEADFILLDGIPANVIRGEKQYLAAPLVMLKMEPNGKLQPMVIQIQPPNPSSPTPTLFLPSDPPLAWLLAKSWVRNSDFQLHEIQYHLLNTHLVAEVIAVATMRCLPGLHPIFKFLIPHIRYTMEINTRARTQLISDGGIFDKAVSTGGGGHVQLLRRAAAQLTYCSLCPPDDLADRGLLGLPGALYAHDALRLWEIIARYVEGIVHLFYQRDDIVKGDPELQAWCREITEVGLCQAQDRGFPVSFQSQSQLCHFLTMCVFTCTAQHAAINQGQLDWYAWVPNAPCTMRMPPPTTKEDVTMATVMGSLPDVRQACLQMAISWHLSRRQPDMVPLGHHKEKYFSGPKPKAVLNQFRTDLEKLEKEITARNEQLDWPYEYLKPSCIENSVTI
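Hydroperoxide product was detected by ferrous iron/xylenol orange as the 573 to 405 nm absorbance ratio. Arachidonic acid at 40 uM (final) was turned over for 30 min at room temperature by 150 nM human 12hLO, pH 7.0 Hepes buffer, after 15 min compound preincubation.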
HT1080 IDH1KD tx: HT-1080 IDH1 knockdown cell toxicity (counter line); AID 686971; Potency, µM (series often up to 46.1 µM), usual class: cytotoxic; actives 2% (n = 360,000); HT-1080 IDH1 knockdown viability, ATP luminescence, 48 h
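Using the IDH1-knockdown HT-1080 line run in the same batch and compound series as the NT line, viability after 48 h at 37 °C was determined by CellTiter-Glo luminescence and expressed as % activity.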
TDP1 cell CPT: growth inhibition of DT40 Tdp1-/-;hTDP1 cells with camptothecin (screen for TDP1 inhibitors) | chicken DT40 Tdp1-/-;hTDP1 cells + 20 nM CPT, ATP luminescence, 48 h | Potency, µM (doses to about 46.2 µM), hits mostly inhibitors | actives 12% (n = 420,000) | AID 686979; also: nearly all actives have a fitted effect of over 55% in size
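Cell growth measured by CellTiter-Glo luminescence after a minimum 48 h, 37 C compound exposure with 20 nM CPT in Tdp1-knockout DT40 cells stably expressing hTDP1, seeded 400/well; qHTS titration format.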
HT1080NT lethal: kills 2HG-producing HT-1080-NT fibrosarcoma cells; HT-1080-NT fibrosarcoma viability, CellTiter-Glo ATP luminescence, 48 h; Potency, µM (highest dose often 46.1 µM), actives largely listed as cytotoxic; actives 1.6% (n = 360,000); AID 686970;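 also: NT is the 2HG producing partner of a matched IDH1 knockdown line; nearly all actives have a fitted effect of over 55% in size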
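HT-1080-NT fibrosarcoma cells (2HG-overproducing), 750 cells/well in RPMI with 5% FBS, dosed after 2 h and incubated 48 h at 37C. CellTiter-Glo luminescence normalized to DMSO and no-cell wells; concentration-response curves fitted and classed.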
IL1B secr inh: inflammasome signaling inhibition, IL-1 beta readout; activity change, % at 57.5 µM; actives 4.7% (n = 360,000); THP-1 LPS/ATP IL-1B secretion, AlphaLISA, 16 h; active compounds read low; AID 743279; in the data active = activity change below about -50%; inconclusive = mostly about -30% to -49%
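THP-1 cells pretreated 1 hr with compounds (up to 57.5 uM final), then stimulated with LPS (250 ng/mL final) plus ATP (1.25 mM final); secreted IL-1B measured by AlphaLISA after 16 hr, decreased signal indicating inhibition.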
DT40 TDP1 no CPT: qHTS for Inhibitors of human tyrosyl-DNA phosphodiesterase 1 (TDP1): qHTS in cells in absence of CPT; AID 686978, 2013; Potency, µM (doses to about 46.2 µM), most hits filed as inhibitors; DT40 Tdp1-/- hTDP1 cells, no CPT, ATP luminescence, 48 h; actives 15% (n = 420,000); also: nearly all actives have a fitted effect of over 55% in size
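Camptothecin absent (DMSO only). Human TDP1-complemented DT40 knockout cells, 400 cells/well, 37 °C for minimum 48 hr; ATP measured via CellTiter-Glo, 30 min dark incubation, luminescence.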
A number is an active result; 0 = inactive; ? = inconclusive; - = no result shown; ! = a repeat was not active; [ ] = another dose, or the depositor's remark. Unless noted, calls follow the shape of the dose curve; as a rule, active = well fitted curve in the direction sought with a large enough effect; inconclusive = small, poorly fitted or top-dose-only effect, or another doubt; inactive = no such curve, though single readings can be large; an effect the other way counts as inactive or inconclusive.

SMILES	ALOX12 inh	HT1080 IDH1KD tx	TDP1 cell CPT	HT1080NT lethal	IL1B secr inh	DT40 TDP1 no CPT
Cn1cccc1C(=O)N1CCC(c2[nH]ncc2Cc2ccccc2)CC1	0	-	-	-	-	-
C#CCN1CCC(C(=O)N(C)Cc2cccc(OC(F)F)c2)CC1	0	-	-	-	-	-
CC(c1cccs1)N(C)C(=O)c1ccccc1F (stereo not drawn)	0	-	-	-	-	-
COc1cc2nc(N(C)C)nc(N)c2cc1OC	?	?	?	0	0	26µM
COc1ccc(CN(C)C(=O)CCn2ccc3ccccc32)c(OC)c1	0	-	-	-	-	-
Cn1c(CCNC(=O)c2ccccc2F)nnc1SCC(=O)N1CCc2ccccc21	0	-	-	-	-	-
CC(C)CCn1c(COc2ccccc2)n[nH]c1=S	15.8µM!	0	0	0	0	0
CN1CCN(C(c2ccccn2)c2cc(Cl)c3cccnc3c2O)CC1 (stereo not drawn)	?	?	6.5µM	0	0	6.5µM
NC(CSS(=O)(=O)O)=NCCC12CC3CC(CC(O)(C3)C1)C2	0	0	0	0	0	0
CCOC(=O)C1CCN(c2cc(C)nc3ccc(OC)cc23)CC1	0	0	?	0	0	16µM
COc1ccc(CN(C)C(=O)NCc2ccc(S(=O)(=O)N3CCCCC3)cc2)cc1	0	-	-	-	-	-
COc1ccc(CCn2c(=O)c3cccnc3n(Cc3ccc([N+](=O)[O-])cc3)c2=O)cc1OC	0	0	?	0	0	16µM
COc1ccc(C(NC(=O)C2CCN(CCCOc3ccccc3)CC2)c2cccs2)cc1 (stereo not drawn)	?	?	?	?	-56	?
C/C(Cn1nnc([N+](=O)[O-])n1)=N\NC(=O)c1ccc(Cl)c(Cl)c1	0	?	18µM	?	0	16µM
CC(C)C(c1nnnn1CCc1ccccc1)N1CCOCC1 (stereo not drawn)	?	0	0	0	0	0
COC(=O)c1c(NC(=O)CSc2nc3ccc(C)cc3[nH]2)sc2c1CCC2	0	-	-	-	-	-
C=CC[C@@H](Cc1ccc(F)cc1)C(=O)OC[C@@H]1CCCN1C(=O)[C@H](CC=C)CC(=O)NCCO	0	0	?	0	0	?
Cc1nc(NC(=O)C2CC(=O)N(Cc3ccccn3)C2)sc1C (stereo not drawn)	0	-	-	-	-	-
O=C(Oc1oc(-c2ccco2)nc1C=Nc1ccccc1)c1ccoc1	0	0	5.17µM	0	-68.2	11.6µM
CCN(CC(=O)Nc1ccccc1OC)C(=O)Cc1nc(-c2ccccc2)oc1C	0	-	-	-	-	-
CC(C)n1c(/C=C/c2ccccc2)nc2ccccc21	0	0	0	0	-78	?
CCc1ccc2[nH]c3nc(N/N=C/c4ccc(O)cc4O)nnc3c2c1	0	5.2µM	?	?	0	?
CCCC(=O)N(C)c1ccc(/C=C2\C=Cc3ccccc32)cc1	-	-	3.2µM	-	-	2.2µM
CCOc1ccc(NC(=S)NNC(=S)Nc2cccc(C(F)(F)F)c2)cc1	0	0	?	0	0	?
O=C(NC1CC1)c1ccc2c(Cl)c3c(nc2c1)CCCC3	0	0	?	0	0	?
CCOC(=O)N(C)c1c(CC)nc2c(OCc3ccc(F)c(F)c3)cccn12	0	0	?	0	0	20.6µM
Cc1c(NC(=O)c2ccc([N+](=O)[O-])o2)cccc1-c1nc2ncccc2o1	0	?	18.4µM	9.2µM	-103.1	?
Clc1ccc(CN2CCC(c3nc4ccc(Cl)cc4[nH]3)CC2)cc1	?	0	16.4µM	0	-61.4	11.6µM

Bioassay records (PubChem BioAssay)
